According to PubChem BioAssay AID485317 (Broad Institute, 2010):
Hit rate of the full screen: of about 290,000 compounds, about 11,000 (3.8%) were called active. Only a selection was taken, and actives are over-represented in it overall. Unmarked numbers belong to inactive results.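 Rule for the calls: active = mean replicate inhibition above about 79%, with every replicate also reaching it (limit read from the data); inconclusive = only one of the two criteria met; inactive = mean below limit and not every replicate reaching it.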

biological target: FAD-linked sulfhydryl oxidase ALR (Homo sapiens) (UniProt P55789); test: ALR-catalysed DTT oxidation blockers – biochemical, H2O2 detection, HRP-luminol luminescence, single point, primary screen (AID 485317); details: purified ALR, active compounds read high, concentration not given here
Sequence (P55789 whole entry, looked up): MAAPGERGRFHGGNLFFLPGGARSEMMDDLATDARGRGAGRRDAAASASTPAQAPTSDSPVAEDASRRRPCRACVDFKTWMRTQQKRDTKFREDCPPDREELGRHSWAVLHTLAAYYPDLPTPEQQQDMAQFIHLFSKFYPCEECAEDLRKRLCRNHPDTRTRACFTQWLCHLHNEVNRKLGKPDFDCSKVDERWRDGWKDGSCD

Row | Compound | inhibition
1 | Cc1noc(NS(=O)(=O)c2ccc(NC(=O)C34CCC(CC3)C4)cc2)c1C | 6.47%
2 | S=c1[nH]nc(NCCc2ccccc2)s1 | 95.1% (active)
3 | Cc1c(C(=O)N2CCCc3ccccc32)oc2ccccc12 | 1.77%
4 | COc1ccc(C(=O)COC(=O)C(O)c2ccccc2)c(OC)c1 (configuration not stated) | -0.55%
5 | O=C(NCCCO)c1cc2c([nH]c3ccccc32)c(-c2ccc(F)cc2)n1 | 98% (active)
6 | CCN1C(=O)[C@@H]2[C@@H](c3ccc(-c4cccc(Cl)c4)cc3)N3CCC[C@@]3(C(=O)OC)[C@@H]2C1=O | -0.179%
7 | O=C(Nc1nnc(-c2ccccc2)o1)c1cccc(S(=O)(=O)N2CCOCC2)c1 | 9.18%
8 | CCn1c(SCC(=O)Nc2ccc(S(=O)(=O)Nc3onc(C)c3C)cc2)nnc1-c1ccccc1 | 53.3%
9 | COc1ccc(C(=O)N2CCN(c3ccc(C(C)=O)cc3F)CC2)cc1S(=O)(=O)NC1CC1 | 2.33%
10 | Cc1ccc(Sc2cc(C(=O)c3ccccc3C(=O)O)ccc2[N+](=O)[O-])cc1 | 97.5% (active)
11 | COc1cc(/C=N/NC(=O)CCc2n[nH]c(=O)[nH]c2=O)ccc1O | 99.3% (active)
12 | CCOc1ccc(N=Cc2c(O)n(-c3cccc(C)n3)c(=O)c3ccccc23)cc1 | -11.1%
13 | Cc1csc(NC(=O)CSc2ccc(-c3ccc(F)cc3)nn2)n1 | -12.2%
14 | CCCC[C@@H]1CN=C(N)N1CCCC | 4.8%
15 | COc1ccc(OC)c(Nc2nc(-c3ccc(O)c(O)c3)cs2)c1 | 94.7% (active)
16 | CCOC(=O)N1CCN(CC(=O)c2c(C)[nH]c3ccccc23)CC1 | -13%
17 | Cc1c(C(=O)Nc2ccccn2)oc2ccc(Br)cc12 | 1.89%
18 | Cc1[nH]n(C(N)=S)c(=O)c1N=Nc1ccc(Cl)cc1Cl | 96.2% (active)
19 | CCn1c(SCC(=O)Nc2cc(C)c(Cl)cc2OC)nnc1-c1ccco1 | 98.5% (active)
20 | CC1CCCCC1NC(=O)CSc1nnc(-c2ccncc2)n1CCCN(C)C (configuration not stated) | -3.25%
21 | Cc1ccc(Nc2ccc(C(N)=O)cc2[N+](=O)[O-])cc1 | -3.97%
22 | Cc1cc(C)c(C)c(S(=O)(=O)N2CCN(C(=O)c3ccc4c(=O)n5c(nc4c3)CCC5)CC2)c1C | -2.44%

Row | Compound | inhibition
23 | O=C(NC(=S)Nc1ccc(Br)cc1F)C1CCCCC1 | -2.71%
24 | C=CC[C@@H](CC(=O)N[C@H](CO)Cc1ccccc1)C(=O)N[C@H](C)COC(=O)[C@@H](CC=C)Cc1ccc(F)cc1 | 2.31%
25 | O=C(CCNC(=O)c1ccc(Cl)cc1)NC1CCCc2ccccc21 (configuration not stated) | -6.93%
26 | O=C(Nc1ccc(NC(=O)c2ccc3c(c2)OCO3)cc1)c1cccc(Cl)c1 | 4%
27 | O=C(NNC(=O)C1CCC1)c1ccccc1 | -8.4%
28 | COc1ccc(-c2cc(C(F)(F)F)nc(SCCC(=O)NCc3ccco3)n2)cc1 | 96.7% (active)
29 | O=C(NNC(=O)c1ccco1)Nc1ccccc1 | 39.9%
30 | CCOC(=O)Cc1ncccc1C(=O)Nc1ccc(OC)cc1 | 10.7%
31 | O=C(/C=C/c1ccc(Cl)cc1Cl)NCc1ccco1 | -6.98%
32 | COC(OC)c1ccnc(SCc2ccccc2Cl)n1 | -8.94%
33 | CCOc1ccccc1NC(=O)CCc1ccc(C)o1 | 99.7% (active)
34 | O=S(=O)(c1ccc(F)cc1)N1CCN=C1SCc1cccc(F)c1 | -6.25%
35 | C[C@H](NC(=O)c1ccccc1Cl)C(=O)OCC(=O)N1CCN(c2ccccc2)CC1 | 50.7%
36 | CCN1C(=O)c2cccc3c(N)ccc1c23 | 99.2% (active)
37 | CCCc1cc(-c2n[nH]c(=S)n2Cc2ccccc2)cs1 | 49.7%
38 | COc1cc(OC)cc(C(=O)NCC(=O)OCC(=O)NC(C)CCc2ccccc2)c1 (configuration not stated) | -4.51%
39 | COc1cc(OC)cc(C(=O)NC(C(=O)N2CCC2)C(C)C)c1 (configuration not stated) | 3.67%
40 | Cc1nn(C)cc1C(=O)NNC(=S)Nc1ccc(Cl)cc1 | 49.6%
41 | CC1O[C@H](OC2C(COC3OC(CO)C(O)[C@H](O)C3O)OC(OC3CC[C@]4(C)C(CC[C@@]5(C)[C@@H]4C=C[C@]46OC[C@@]7(CCC(C)(C)C[C@H]74)C(O)C[C@@]56C)C3(C)C)C(O)C2O)C(O)C(O)C1O (some centres not stated) | -3.57%
42 | CCn1nc(C(=O)Nc2ccc(N3CCOCC3)cc2)c2ccccc2c1=O | -11.2%
43 | COc1cccc(CNC(=O)COC(=O)CN2C(=O)NC3(CCCCC3C)C2=O)c1 (configuration not stated) | 2.16%
44 | Cc1ccc(NNC(=O)c2c(F)cccc2Cl)cc1Cl | 98.7% (active)

Row | Compound | inhibition
45 | COc1cc(/C=N/NC(=O)c2ccc(N3CCCC3=O)cc2)ccc1O | 28%
46 | COc1ccc(CNC(=O)C2(CC3CC(c4ccccc4)=NO3)CCN(C(=O)c3cccc(O)c3)CC2)cc1 (configuration not stated) | -2.44%
47 | O=C(CN1CCN(c2ccccn2)CC1)Nc1ccc(Br)cc1 | -8.03%
48 | CCn1c(SCC(=O)Nc2nccs2)nnc1-c1ccncc1 | -12.3%
49 | COc1ccc(-c2cc(-c3ccc(N)cc3)nc(N)c2C#N)cc1OC | 98.9% (active)
50 | Cc1ccc(C(=O)Nc2ccc3c(c2)OCCO3)cc1S(=O)(=O)N1CCOCC1 | -6.89%
51 | O=S(=O)(NCC1CN(S(=O)(=O)c2ccc3c(c2)OCCO3)C1)c1c(F)cccc1F | -2.88%
52 | Nc1nc(-c2ccccc2)cc(-c2ccccc2)n1 | -2.58%
53 | CCOc1ccc(NS(=O)(=O)c2ccc(C(=O)NCC(c3ccccc3OC)N3CCCC3)cc2)cc1 (configuration not stated) | 0.447%
54 | CC1CC(=NNC(=O)C2COc3ccccc3O2)CC(C)(C)C1 (configuration not stated) | 14.3%
55 | O=C(O)c1cccc(S(=O)(=O)N2CC=C(c3ccccc3)CC2)c1 | 3.35%
56 | O=C(COC(=O)c1ccc(F)cc1)Nc1ccc2c(c1)OCO2 | -9.08%
57 | COc1ccccc1OCCCCCCN1CCN(C)CC1 | -12.6%
58 | CCn1c(CSCc2c(Cl)cccc2Cl)n[nH]c1=S | 67.9%
59 | COc1ccc(NC(=O)/C(Cl)=C(/Cl)S(=O)Cc2ccc(C)cc2)cn1 (configuration not stated) | 99.1% (active)
60 | CN(Cc1ccccc1)C(=O)COC(=O)/C=C/c1ccc2c(c1)OCO2 | 0.927%
61 | O=C(CCN1C(=O)C2CCCCC2C1=O)Nc1ccc(OC(F)F)cc1 (configuration not stated) | -7.6%
62 | O=C(NCc1ccccn1)Nc1ccc(Cl)cc1 | -24.3%
63 | CN1CCN(S(=O)(=O)c2cccc(C(=O)Nc3sccc3C#N)c2)CC1 | 6.71%
64 | COC(=O)c1cccc(NC(=O)c2cccc(N3C(=O)CCC3=O)c2)c1 | -1.61%
65 | COc1cc(N)c(Cl)cc1C(=O)OCC(=O)c1ccc2c(c1)NC(=O)CO2 | 1.9%
66 | CCN(CC(=O)Nc1ccccc1C(F)(F)F)C(=O)C1CCN(C(=O)Nc2ccccc2)CC1 | 8.41%

Row | Compound | inhibition
67 | Cc1ccc(C(=O)NNC(=O)CSc2nnc3ccccn23)cc1 | -4.37%
68 | O=C(N/N=C/c1ccccn1)c1cccnc1 | -5.07%
69 | COc1ccc(COC(=O)N/N=C(\C)CC(=O)Nc2ccc(Cl)cc2)cc1 | -4.07%
70 | CC1(C)CC(=O)C=C(c2ccc(Cl)c(C(F)(F)F)c2)C1 | 3.75%
71 | O=C(c1ccco1)N1CCN(c2cccc(Cl)c2)CC1 | 12.7%
72 | COc1ccc(OCCNC(=O)c2cc(C3CC3)nc3c2cnn3C(C)C)cc1 | -7.42%
73 | CC12CCC(=O)N1C(C(=O)NCCN1C(=O)S/C(=C\c3ccccc3F)C1=O)CS2 (configuration not stated) | -5.02%
74 | CN(C)c1ccc(/C=N\S(=O)(=O)c2ccccc2)cc1 | 0.19%
75 | CCNC(=O)CSc1nc(-c2ccccc2)cs1 | -7.87%
76 | C=CCSc1ccc(S(=O)(=O)N2CCN(C)CC2)cn1 | 0.831%
77 | CC1(C)C2CC[C@]3(C)C(CC=C4[C@@H]5C[C@@](C)(CO)CC[C@]5(C(=O)O)CC[C@]43C)[C@@]2(C)CC[C@@H]1O (some centres not stated) | -8.21%
78 | CCOc1ccc(C(=O)CCC(=O)Nc2ccncc2)cc1 | 2.23%
79 | COc1ccc(F)cc1S(=O)(=O)NCC(c1ccc2c(c1)OCO2)N1CCN(C)CC1 (configuration not stated) | -4.58%
80 | COc1ccc2cc(CCl)c(Cl)nc2c1 | 98% (active)
81 | CC(OC(=O)c1ccccc1NCCO)C(=O)Nc1ccnn1C(C)C (configuration not stated) | -3.31%
82 | COc1cccc(NC(=O)C(=O)c2cn(CC(=O)N3CCOCC3)c3ccccc23)c1 | 4.42%
83 | CCOC(=O)C1CCN(C(=O)CN2C(=O)NC(C)(c3ccc4cc(OC)ccc4c3)C2=O)CC1 (configuration not stated) | -7.42%
84 | O=S(=O)(Nc1ncnc2sccc12)c1cccc(F)c1 | 8.21%
85 | C[C@H]1COC(=O)[C@H](CC(=O)OC(C)(C)C)C/C=C\C[C@@H](CC(=O)N[C@H](CO)Cc2ccccc2)C(=O)N1 | 1.44%
86 | O=C(CSC1CC(=O)N(CCc2ccccc2)C1=O)Nc1ccc(Cl)cc1 (configuration not stated) | 93.5% (active)
87 | CCC(C)N(C(=O)COC(=O)c1nc(Cl)ccc1Cl)C1CCS(=O)(=O)C1 (configuration not stated) | 0.398%
